Measurements from PubChem BioAssay (EPA / NIEHS).
Results filed as inconclusive are left out. Activity calls are given as the source filed them. Rule for the calls: active = hit-call score of the fitted dose curve at least 0.9, where 1 is the maximum; inconclusive = response in the unintended direction; inactive = score below 0.9.

Assay: Tanguay_ZF_120hpf_TR_legacy: (Legacy) Oregon State University Tanguay Lab 120 Hour Post-fertilization zebrafish Assay for Touch Response (AID 2283667)
Method: Tanguay_ZF_120hpf_legacy is a whole embryo, multiplexed endpoint assay using zebrafish larvae exposed for 120 hours post fertilization on a 96-well plate.Tanguay_ZF_120hpf_TR_legacy is one of one assay component(s) measured or calculated from the Tanguay_ZF_120hpf_legacy assay. It is designed to make measurements of zebrafish development as detected with brightfield microscopy of developing zebrafish embryos.Data from the assay component Tanguay_ZF_120hpf_TR_legacy was analyzed into 1 assay endpoints. This assay endpoint, Tanguay_ZF_120hpf_TR_legacy, was analyzed in the positive analysis fitting direction relative to DMSO as the negative control and baseline of activity. Using a type of morphology reporter, gain-of-signal activity can be used to understand changes in developmentals as they relate to the whole embryo. To generalize the intended target to other relatable targets, this assay endpoint is annotated to the zebrafish development intended target family, where the subfamily is embryonic functional response.
Zebrafish husbandry: Tropical 5D wild-type adult zebrafish were housed in at an approximate density of 1000 per 100 gallon tank at the Sinnhuber Aquatic Research Laboratory, Oregon State University, Corvallis, OR. Each tank was kept at standard laboratory conditions of 28C on a 14-h light/10-h dark photoperiod in fish water consisting of reverse osmosis water supplemented with a commercially available salt (Instant Ocean). Spawning funnels were placed into the tanks the night prior, and embryos were collected and staged. […] Ten microliters of each row of dilution plate 2 was added to 2 exposure plates. The final DMSO concentration used was 0.64% (vol/vol). Thirty-two embryos were also exposed to 5uM trimethyltin chloride (positive control). Plates were sealed to prevent evaporation and foil covered to reduce light exposure and kept in a 28C incubator. Embryos were statically exposed until 120 hpf. At 24 hpf, embryos were assessed for photomotor response using a custom photomotor response analysis tool (PRAT) and for developmental toxicity endpoints (MO24: mortality at 24 hpf, DP: developmental progression, SM: spontaneous movement, and NC: notochord distortion). At 120 hpf, locomotor activity was measured using Viewpoint Zebralab and assessed for 18 endpoints. Zebrafish acquisition and analysis program (ZAAP), a custom program designed to inventory, acquire, and manage zebrafish data, was used to collect developmental endpoints as either present or absent (i.e., binary responses were recorded). If mortality occurred for an embryo (at either 24 or 120 hpf), the non-mortality endpoints were not measured.

Compound | outcome | AC50
CCO[Si](CCCNC(N)=O)(OCC)OCC | inactive | –
Cc1cn([C@H]2C[C@H](N=[N+]=[N-])[C@@H](CO)O2)c(=O)[nH]c1=O | inactive | –
Cc1cc(F)ccc1-c1cc(N2CC[C@@H](O)[C@H]2CO)ncc1N(C)C(=O)C(C)(C)c1cc(C(F)(F)F)cc(C(F)(F)F)c1 | inactive | –
O=C(O)Cn1c(=O)n(Cc2ccc(Br)cc2F)c(=O)c2ccc(Cl)cc21 | inactive | –
O=c1ccc2ccccc2o1 | inactive | –
Clc1cc(Cl)c2c(c1)N=C1CCCCCN1C2 | – | 15.7 µM (active)
CCOC(=O)O[C@H](C)OC(=O)c1ccc2c(c1)cc(C(=O)NC1CCN(C(C)C)CC1)n2Cc1cc(-c2ccc(Cl)s2)on1 | inactive | –
Cc1ncc(CO)c(CO)c1O | inactive | –
Oc1ccc2ccccc2c1 | – | 33.6 µM (active)
CC(=O)N1CCN(c2ccc(OC[C@H]3CO[C@](Cn4ccnc4)(c4ccc(Cl)cc4Cl)O3)cc2)CC1 | inactive | –
CC[C@H](NC(=O)c1cc(F)ccc1NS(=O)(=O)c1cccc2cccnc12)c1ccccc1 | inactive | –
CCCCCc1ccc(N)cc1 | inactive | –
CCN(CC)C(=O)c1cc(S(=O)(=O)Cc2ccccc2)c(N2CCC(c3ccccc3)CC2)cc1N(CC)CCN(C)C | inactive | –
NCc1cccc(C2CCN(C(=O)c3ccc(C#Cc4ccccc4F)o3)CC2)c1 | inactive | –
CC(C)(C)c1csc(-c2cc3cc(OCc4ccccc4CC(=O)O)ccc3o2)n1 | inactive | –
Clc1ccccc1C(c1ccccc1)(c1ccccc1)n1ccnc1 | – | 25 µM (active)
CC(C)(C)c1cc(/C=C2\SC(N)=NC2=O)cc(C(C)(C)C)c1O | inactive | –
CCCCCCCCCC(=O)O | inactive | –
CCCCOC(=O)CC(CC(=O)OCCCC)(OC(C)=O)C(=O)OCCCC | inactive | –
CCN(Cc1cccc(S(=O)(=O)O)c1)c1ccc(C(=C2C=CC(=[N+](CC)Cc3cccc(S(=O)(=O)O)c3)C=C2)c2ccccc2S(=O)(=O)[O-])cc1 | inactive | –

Compound | outcome | AC50
CO[C@H]1/C=C/O[C@@]2(C)Oc3c(C)c(O)c4c(O)c(c(/C=N/N5CCN(C)CC5)c(O)c4c3C2=O)NC(=O)/C(C)=C\C=C\[C@H](C)[C@H](O)[C@@H](C)[C@@H](O)[C@@H](C)[C@H](OC(C)=O)[C@@H]1C | inactive | –
OCCO | inactive | –
CCCCCCCCCCCO | inactive | –
CN1C(=O)CC[C@H]1c1cccnc1 | inactive | –
Cc1oc2c(NC(=O)c3c(Cl)cccc3Cl)cccc2c1C(C)(C)O | inactive | –
C[C@]12CC[C@@H]3c4ccc(O)cc4CC[C@H]3[C@@H]1CCC2=O | inactive | –
CCCCCCCCOC(=O)c1cc(O)c(O)c(O)c1 | inactive | –
CCCCOC(=O)c1ccc(O)cc1 | – | 49.3 µM (active)
COc1cc(C(=O)NC2CCN(C)CC2)ccc1Nc1ncc2c(n1)N(C1CCCC1)CC(F)(F)C(=O)N2C | – | 36.1 µM (active)
O=CCCCC=O | inactive | –
O=C(O)Cc1cc(I)c(Oc2ccc(O)c(I)c2)c(I)c1 | inactive | –
O=C1CCC(C2CCCCC2)CC1 | inactive | –
Cc1cc2c(cc1C(F)(F)F)N(C(=O)Nc1ccc(Oc3cccnc3C)nc1)CC2 | inactive | –
CCCCCCCC[Si](OCC)(OCC)OCC | inactive | –
Cc1ccc(C(C)C)cc1 | inactive | –
COCC(C)OCC(C)OCC(C)O (stereo not given) | inactive | –
O=c1c(-c2ccc(O)cc2)coc2cc(O)cc(O)c12 | inactive | –
C[C@]12CC[C@@H]3c4ccc(O)cc4CC[C@H]3[C@@H]1CC[C@H]2O | inactive | –
Oc1ccccc1 | inactive | –
CCCCCCCCN(C)CCCCCCCC | inactive | –
